Entries with a potency or affinity are not part of this list. The source made the active and inactive calls.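 How the source made its calls: active means cell killing, meaning signal decrease, with fitted half-maximal dose at or below ten times the top valid tested dose; inconclusive means poor fit, or flat curve with 30 to 70% signal loss; inactive means the rest.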

The nature of the experiment: HeLa cell cytotoxicity, dose response, cytotoxicity control for MITF activator project, CellTiter-Glo luminescence, cherry-pick samples (AID 540259). Particulars: HeLa viability, CellTiter-Glo ATP luminescence, 24 h; series mostly up to 35 µM. In general terms: Cellular ATP, detected with luciferase, serves as a proxy for viable cell number.
Regarding `CC(C)(C)c1ccc(C(=O)NCc2ccccc2)cc1`, the compound was called inactive.

Consider `Clc1ccc(-c2cc(CSc3ccccc3)on2)cc1`, for which the outcome was inactive.

In the case of `COc1ccc(C2Nc3ccccc3C(=O)N2c2ccc(C)cc2)cc1Cn1nnc2ccccc21` (configuration not stated), the outcome was inactive.

Consider `O=C(Nc1cnc2ccccc2c1)N1CCCCC1`, for which the compound was classed as inactive.

Turning to `O=C(Nc1ccc(C(F)(F)F)cc1)c1ccccc1`, the compound was called inactive.

For the compound `COC(=O)Cn1c(=NC(=O)c2ccc(Cl)s2)sc2cc(C)ccc21`, the call was inactive.

For the compound `CC1CCc2nc(NC(=O)Cc3cccs3)sc2C1` (configuration not stated), the compound was classed as inactive.

With `COC(=O)Cc1ccc(OCc2ccc(Cl)nc2)cc1`, the compound was called inactive.

For `Cc1ccccc1-c1nc2cc(Cl)ccc2o1`, the outcome was inactive.

For the compound `COc1ccc2ccccc2c1/C=N/Nc1cccc(C(=O)O)c1`, the compound was classed as inactive.

For `Cc1cc(C)c(NN=c2c(=O)c3ccccc3c2=O)c(C)c1`, the outcome was inactive.

For `CC1CCC(NC(=O)c2cc3c(s2)CCCC3)CC1` (configuration not stated), the outcome was inactive.

Turning to `Cc1ccc(N2C(=O)S/C(=C/c3cn(C)c4ccccc34)C2=O)cc1`, the outcome was inactive.

As to `N/C(=N\OC(=O)C1CCCCC1)c1cccc(Br)c1`, the compound was called inactive.

`COc1ccc(Br)c(C(=O)Nc2nc3ccccc3[nH]2)c1`: the compound was called inactive.

As for `O=C(O)c1ccc(N/N=C/c2cccc(C(F)(F)F)c2)cc1`, the compound was called inactive.

In the case of `c1ccc(-c2nc3ccccc3[nH]2)cc1`, the result was inactive.

For the compound `Cc1ccc(CSc2ccc(-c3cccs3)nn2)cc1`, the compound was called inactive.

`CC(=O)c1cnc2c(-c3cccc(Br)c3)cnn2c1C`: the result was inactive.

For `CN1CCN(/N=C/c2ccc(Br)cc2)CC1`, the compound was classed as inactive.

Regarding `CCCCN(C(=O)Cc1cccs1)c1nnc(-c2cccnc2)s1`, the call was inactive.

As to `O=C(Nc1ccc(Br)cc1F)c1ccc2nsnc2c1`, the call was inactive.

As to `C/C(=N/NC(=O)c1ccncc1)c1ccc(NC(=O)c2ccc(Cl)cc2Cl)cc1`, the result was inactive.

Consider `COCc1ccc(-c2c(-c3ccc(OC)cc3)oc(=O)c3cc(OC)c(OC)cc23)cc1`, for which the outcome was inactive.

Regarding `Cc1noc(N)c1C(=O)Nc1ccc(C(C)(C)C)cc1`, the compound was called inactive.

As for `CC(NC(=O)c1cc(COc2ccccc2)on1)c1nccs1` (configuration not stated), the result was inactive.

As for `Cn1cc(Br)c(C(=O)N/N=C/c2cc3c(cc2Cl)OCO3)n1`, the compound was classed as inactive.

As to `Cc1nc2ccccc2nc(=O)c1NNc1ccccc1`, the compound was classed as inactive.

Turning to `Cc1ccc(Nc2nc(CSc3n[nH]c(N)n3)cs2)cc1`, the compound was classed as inactive.

Consider `COc1ccc(NC(=O)C2Cc3ccccc3O/C2=N\O)cc1` (configuration not stated), for which the compound was called inactive.

As for `COc1ccc(-c2nn(-c3ccccc3)cc2C#N)cc1`, the result was inactive.

In the case of `CCCC(=O)N1c2ccc(-c3csc(N)n3)cc2CC1C` (configuration not stated), the result was inactive.

Take `CC(=O)c1cccc(NC(=O)c2cc3nc(C)cc(C)n3n2)c1`: the compound was classed as inactive.

For the compound `CCCCCc1ccc(-c2ccc(OC)cc2)nc1`, the result was inactive.

For the compound `COc1ccc(/C=C2\OC(=O)c3c(OC)cccc32)cc1OC`, the compound was called inactive.

Consider `c1ccc2c(c1)CC/C2=N/Nc1nc2ccccc2[nH]1`, for which the result was inactive.

For `O=C(Cc1ccccc1)Nc1ccc2c(c1)OC1(CCCC1)O2`, the compound was called inactive.
